The list is not random: actives were taken first. Their share in the collection is about 2.3%.
MmCpn inh: inhibitors of Methanococcus maripaludis chaperonin TRiC (MmCpn); Potency, µM (series often up to 76.9 µM), without a hit: top-dose activity, negative = inhibition, usual class: inhibitors; hit rate 0.031% among 330,000; AID 504842; purified Mm-Cpn ATPase, ADP Transcreener TR-FRET; further: potency means the concentration at half of the fitted maximal effect; on the % scale 0 is the no-effect control and ±100 the full control effect; nearly all actives have a fitted effect of over 80% in size
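TR-FRET (320 nm excitation; 590 and 665 nm emission) reports ADP made from 10 uM ATP by 25 nM enzyme; compounds were preincubated 10 min, reaction run 30 min, both at 37°C.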
TDP-43 yeast inh: inhibitors of TDP-43 toxicity in yeast; TDP-43 expressing yeast growth rescue, BacTiter-Glo, 24 h; Potency, µM (titrated, usually from 46.1 µM), for inactives: top-dose growth rescue (activation), usual class: activators; hit rate 1.8% among 410,000; AID 652104; further: potency means the concentration at half of the fitted maximal effect; % of control where 0% means no effect; nearly all actives have a fitted effect of over 50% in size
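Yeast cells expressing TDP-43 under galactose induction are exposed to compounds for 24 hr at 30 deg C. BacTiter-Glo luminescence measures growth, so protective compounds score as activators.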
FUS suppressor: rescues growth of FUS-expressing yeast; Potency, µM (titrated, usually from 76.6 µM), actives largely listed as activators; hit rate 0.24% among 390,000; AID 1347120; S. cerevisiae FUS-expressing, growth rescue, OD600, 24 h;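 further: potency means the concentration at half of the fitted maximal effect; plate controls were DMSO vehicle for no effect and reference control for full effect; nearly all actives have a fitted effect of over 55% in size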
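Read-out: OD at 600 nm after 24hr at 30C, reporting rescue of FUS-induced yeast toxicity. Cells at OD 0.005 in galactose (2%) minimal medium; compounds tested in a dilution series; CP55940 titration from 92uM final as control.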
CCT modulator: cytosolic chaperonin activity modulation; activity change, % (test concentration not listed), hits read low; purified chaperonin ATPase assay, HTRF ADP detection, 30 min; hit rate 0.3% among 360,000; in the data active means activity change below about -30%; further: on the % scale 0 is the no-effect control and ±100 the full control effect
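ATPase activity: ADP formed was measured by HTRF Transcreener (665/615 nm ratio) after 30 min at 37 deg C with 10 uM ATP. Compounds screened at one 76 uM concentration against 40 or 20 nM TRiC in Tris pH 7.4/KCl/MgCl2/DTT buffer.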
aSyn yeast inh: rescues yeast growth from alpha-synuclein toxicity; hit rate 0.14% among 370,000; Yeast expressing alpha-synuclein, growth rescue, BacTiter-Glo, 24 h; Potency, µM (top dose mostly 46.1 µM), for inactives: top-dose growth rescue (activation), most hits filed as activators; further: potency means the concentration at half of the fitted maximal effect; % of control where 0% means no effect; nearly all actives have a fitted effect of over 65% in size
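Screening used galactose-induced yeast with toxic alpha-synuclein levels, exposed to compound for 24 hr at 30 deg C. Cell growth, read with BacTiter-Glo luminescence, gave the measured signal.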
Abeta yeast res: compounds reversing amyloid beta toxicity in yeast; hit rate 0.063% among 410,000; Potency, µM (titrated, usually from 46.1 µM), actives largely listed as activators; yeast expressing A-beta42, growth rescue, OD600, 48 h; response scale: 0% DMSO, 100% iron-clioquinol control; further: potency means the concentration at half of the fitted maximal effect; nearly all actives have a fitted effect of over 55% in size
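Yeast growth medium received pinned compounds, then yeast cells expressing toxic A-beta were added; plates incubated at 30 C for 48 hr. Growth read as absorbance at 600 nm, normalized to DMSO and equimolar FeCl3 plus clioquinol controls.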
Numbers without * were called inactive; [ ] = another dose, or the depositor's remark. Unless noted, the call rests on the fitted dose curve; in most records, active means well fitted curve in the direction sought with a large enough effect; inconclusive means small, poorly fitted or top-dose-only effect, or another doubt; inactive means no such curve, though single readings can be large; an effect the other way counts as inactive or inconclusive.

Clc1cccc(N2CCN(Cc3nnc(-c4ccccc4)o3)CC2)c1 was read as MmCpn inh 1.7%, TDP-43 yeast inh 11.2µM*, FUS suppressor inactive, CCT modulator 0.0, aSyn yeast inh 7.9% and Abeta yeast res inactive.
`Cc1oc2c(c1C(=O)N1CCC(C)CC1)C(=O)c1ccccc1C2=O` gave MmCpn inh -3.4%, TDP-43 yeast inh 12.6µM*, FUS suppressor inactive, CCT modulator -0.2, aSyn yeast inh 7.8% and Abeta yeast res inactive.
`CCCCN1CCN(C2=Nc3ccccc3Sc3ccccc32)CC1` gave FUS suppressor inactive.
`O=C(c1cc(-c2ccccc2)nc2ccccc12)N1CCN(c2ccccc2O)CC1` gave MmCpn inh 0.4%, TDP-43 yeast inh inconclusive, FUS suppressor inconclusive, CCT modulator 1.5, aSyn yeast inh -12.4% and Abeta yeast res inactive.
Cc1ccc(-c2cc3ncc(C(=O)c4cc([N+](=O)[O-])ccc4O)cn3n2)cc1 was read as TDP-43 yeast inh inconclusive, FUS suppressor inactive and Abeta yeast res inactive.
N#Cc1cc(N)ccc1-n1cccc1 was read as MmCpn inh -4.4%, TDP-43 yeast inh 9.0%, FUS suppressor inactive, CCT modulator 1.2, aSyn yeast inh 2.3% and Abeta yeast res inactive.
For O=C(Nc1ccc(N=Nc2ccccc2)c(NC(=O)C2CCCO2)c1)C1CCCO1 (configuration not stated) the results were MmCpn inh 1.1%, TDP-43 yeast inh 14.1µM*, FUS suppressor inconclusive, CCT modulator -2.1, aSyn yeast inh -1.2% and Abeta yeast res inactive.
`CC(=O)c1cccc(NC(=O)CCc2c(C)nc3c(c(C)nn3-c3ccccc3)c2C)c1` gave TDP-43 yeast inh 6.31µM*, FUS suppressor inactive and Abeta yeast res inactive.
Screening COc1ccc(-c2cc(C(=O)Nc3ccc(C)c(N)c3)c3ccccc3n2)cc1 returned MmCpn inh -2.0%, TDP-43 yeast inh inconclusive, FUS suppressor 14.1µM*, CCT modulator -2.8, aSyn yeast inh -14.2% and Abeta yeast res inactive.
Screening COc1cccc(CNC(=O)C2CCC(CNS(=O)(=O)c3cccc4cccnc34)CC2)c1OC (configuration not stated) returned FUS suppressor inactive.
For CCC(=O)N1CCc2cc(S(=O)(=O)NC(C(=O)NCCc3cccc(C)c3)C(C)C)ccc21 (configuration not stated) the results were TDP-43 yeast inh -16.6%, FUS suppressor inactive and Abeta yeast res inactive.
`COc1ccc(NS(=O)(=O)c2ccc(Br)cc2)cn1` gave MmCpn inh 0.2%, TDP-43 yeast inh inconclusive, FUS suppressor inactive, CCT modulator 0.1, aSyn yeast inh 1.3% and Abeta yeast res inactive.
`O=C(NCCc1ccccc1)OCc1cn(-c2cccc(Cl)c2)nn1` gave FUS suppressor inactive.
Screening Cc1csc(NC(=O)CSc2nc3ccccc3s2)n1 returned MmCpn inh 1.5%, TDP-43 yeast inh 25.1µM*, FUS suppressor inactive, CCT modulator -6.5, aSyn yeast inh 11.9% and Abeta yeast res inactive.
For Cc1nc(NC(=O)C(C)(C)C)sc1-c1nc(N)sc1-n1cc(-c2ccccc2)nn1 the results were TDP-43 yeast inh 6.7%, FUS suppressor inactive, CCT modulator 2.1, aSyn yeast inh 2.2% and Abeta yeast res inactive.
`O=C(O)/C=C/c1cnn(-c2ccccc2)c1` gave MmCpn inh -0.8%, TDP-43 yeast inh 35.5µM*, FUS suppressor inactive, CCT modulator 1.9, aSyn yeast inh 0.4% and Abeta yeast res inactive.
For Cn1cc(C(=O)N2CCN(c3cccc(C(F)(F)F)c3)CC2)c2c3ccccc3n(C)c2c1=O the results were TDP-43 yeast inh 28.2µM*, FUS suppressor inconclusive and Abeta yeast res inactive.
`Fc1ccc(N/N=C2/CC(c3ccccc3)Oc3ccccc32)c(F)c1` (configuration not stated) gave MmCpn inh 1.3%, TDP-43 yeast inh 17.3%, CCT modulator -4.9, aSyn yeast inh 16.4% and Abeta yeast res inactive.
`Nc1nnc(-c2ccc(Cl)cc2Cl)s1` gave MmCpn inh -4.8%, TDP-43 yeast inh 11.2µM*, FUS suppressor inactive, CCT modulator 0.3, aSyn yeast inh 14.6% and Abeta yeast res inactive.
For COc1cccc(-c2nc(CC(=O)O)cs2)c1OC the results were MmCpn inh -4.8%, TDP-43 yeast inh 13.1%, FUS suppressor inactive, CCT modulator -1.3, aSyn yeast inh -3.7% and Abeta yeast res inactive.
For CC(=O)Nc1ccc(Nc2ccc([N+](=O)[O-])cn2)cc1 the results were MmCpn inh 0.5%, TDP-43 yeast inh -22.0%[1.82 µM], FUS suppressor inactive, CCT modulator 0.1, aSyn yeast inh -9.4% and Abeta yeast res inactive.
O=C(Nc1c(-c2ccccc2)nc2ncccn12)c1ccccc1 was read as FUS suppressor inactive.
For CCc1noc(C)c1C(=O)Nc1nc(-c2cccs2)cs1 the results were MmCpn inh -7.7%, TDP-43 yeast inh 12.6µM*, FUS suppressor inactive, CCT modulator -4.6, aSyn yeast inh -10.4% and Abeta yeast res inactive.
Screening Cc1ccc(OCC(=O)N/N=C\c2c(C)[nH]n(-c3ccccc3)c2=O)c([N+](=O)[O-])c1 returned MmCpn inh 0.3%, TDP-43 yeast inh 0.0%, FUS suppressor inconclusive, CCT modulator 0.9, aSyn yeast inh 20µM* and Abeta yeast res inconclusive.
O=S(=O)(NCc1csc(-c2cccs2)n1)c1cccc(C(F)(F)F)c1 was read as MmCpn inh -13.8%, TDP-43 yeast inh 17.8µM*, FUS suppressor inactive, CCT modulator 1.3, aSyn yeast inh 1.3% and Abeta yeast res inactive.
O=C(COc1ccccc1Cl)NC(=S)N1CCc2ccccc21 was read as MmCpn inh -0.3%, TDP-43 yeast inh 17.8µM*, FUS suppressor inactive, CCT modulator 1.2, aSyn yeast inh -20.3% and Abeta yeast res inconclusive.
`COc1cc(OC)cc(C(C)c2ccc(-c3ccccc3)cc2)c1` (configuration not stated) gave FUS suppressor inactive.
CN1C(=S)N(c2cccnc2)C(=O)/C1=C\c1ccc(C(C)(C)C)cc1 was read as MmCpn inh 1.3%, TDP-43 yeast inh 15.8µM*, FUS suppressor inactive, CCT modulator 0.6, aSyn yeast inh inconclusive and Abeta yeast res inactive.
O=C(N/N=C/c1cccc(Oc2ccccc2)c1)c1ccccc1F was read as MmCpn inh -1.7%.
`O=C(c1ccc(Cl)cc1)c1ccc(CN2C(=O)c3ccccc3C2=O)o1` gave MmCpn inh -0.6%, TDP-43 yeast inh 14.1µM*, FUS suppressor inactive, CCT modulator 0.1, aSyn yeast inh 10.3% and Abeta yeast res inactive.
CCOc1ccc(C2=NNC(c3cccnc3)=Nc3ccc(OC)cc32)cc1 was read as MmCpn inh -0.6%, TDP-43 yeast inh 11.4%, FUS suppressor inactive, CCT modulator -2.4, aSyn yeast inh -2.7% and Abeta yeast res inactive.
Screening Cc1ccc(C)c(-c2csc(N)c2C(=O)OC(C)C)c1 returned MmCpn inh 0.2%, TDP-43 yeast inh inconclusive, FUS suppressor inactive, CCT modulator 0.1, aSyn yeast inh -10.6% and Abeta yeast res inactive.

Bioassay records (PubChem BioAssay)
